Experimental data from PubChem BioAssay (NCI).
This is part of a sample that, as a whole, favours compounds with a hit. Of some 79,000 tested, about 15% had one in any assay. Activity calls are given as the source filed them. Cut-off read from the data, not from the text of the source: active = growth inhibition above about 70%; inactive = the rest.

Columns and labels:
[1] = NCI Yeast Anticancer Drug Screen. Data for the rad52 strain (AID 147);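 note: 0% = growth of vehicle-treated control cultures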; conditions: S. cerevisiae rad52 mutant growth inhibition, hits give high values
How it was run: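 Screen used a yeast mutant impaired in DNA repair. After compound exposure, growth was measured. Values reflect inhibition compared with vehicle-treated cells.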

[2] = NCI Yeast Anticancer Drug Screen. Data for the wt1 strain (AID 149);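 note: 0% = growth of vehicle-treated wt1 cultures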; conditions: S. cerevisiae wt1 strain (SPY 50644) growth inhibition, hits give high values
How it was run: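 Vehicle-normalised growth inhibition; strain wt1; compound exposure.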

[3] = NCI Yeast Anticancer Drug Screen. Data for the rad50EPP+ strain (AID 151);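 note: 0% = growth of vehicle-treated control cultures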; conditions: S. cerevisiae rad50 mutant strain, hits give high values
How it was run: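 Exposing the rad50EPP+ strain to each compound, growth was compared with vehicle-only cultures to give inhibition.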

[4] = NCI Yeast Anticancer Drug Screen. Data for the mgt1 strain (AID 153); conditions: S. cerevisiae mgt1 mutant growth inhibition, hits give high values
How it was run: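 Genetically defined yeast (mgt1) treated with compound; inhibition of growth expressed against vehicle-treated controls.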

[5] = NCI Yeast Anticancer Drug Screen. Data for the rad50 strain (AID 155);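 note: 0% = growth of vehicle-only cultures of the same strain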; conditions: S. cerevisiae rad50 strain growth inhibition, hits give high values
How it was run: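 A DNA repair-deficient yeast mutant serves as the test organism; compound-induced growth inhibition is calculated against vehicle-treated cells.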

[6] = NCI Yeast Anticancer Drug Screen. Data for the mec2-1 strain (AID 157); conditions: S. cerevisiae mec2-1 strain, hits give high values
How it was run: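 Readout is yeast growth inhibition, normalised to vehicle-treated controls, in the mec2-1 strain exposed to compound.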

[7] = NCI Yeast Anticancer Drug Screen. Data for the rad14 strain (AID 159);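 note: 0% = growth of vehicle-treated control cultures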; conditions: S. cerevisiae rad14 strain growth inhibition, hits give high values
How it was run: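 Vehicle-treated cultures served as the baseline for growth inhibition of a DNA repair-mutant yeast strain exposed to each compound.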

[8] = NCI Yeast Anticancer Drug Screen. Data for the sgs1 mgt1 strain (AID 161);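 note: 0% = growth of cultures given vehicle only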; conditions: S. cerevisiae sgs1 mgt1 strain, hits give high values
How it was run: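 Growth of a repair-deficient yeast mutant was monitored after compound treatment and expressed as inhibition relative to vehicle-treated cultures.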

[9] = NCI Yeast Anticancer Drug Screen. Data for the CLN2oe strain (AID 163);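 note: 0% = growth of vehicle-only control cultures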; conditions: S. cerevisiae CLN2oe strain, hits give high values
How it was run: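 Values reflect how much compound exposure reduced yeast growth, referenced to vehicle-exposed cells. Assay organism is a strain with a defined genetic change affecting cell-cycle control.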

[10] = NCI Yeast Anticancer Drug Screen. Data for the cln2 rad14 strain (AID 165);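 note: 0% = growth equal to vehicle treated cultures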; conditions: S. cerevisiae cln2 rad14 strain, hits give high values
How it was run: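 Relative to vehicle controls, growth inhibition of compound-treated cln2 rad14 yeast was recorded.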

[11] = NCI Yeast Anticancer Drug Screen. Data for the bub3 strain (AID 167); conditions: S. cerevisiae bub3 mutant strain, hits give high values
How it was run: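 Inhibition values come from growth of compound-treated mutant yeast normalised to vehicle-treated controls.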

[12] = NCI Yeast Anticancer Drug Screen. Data for the wt2 strain (AID 169);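 note: 0% = growth of vehicle-treated yeast cultures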; conditions: S. cerevisiae wt2 strain growth inhibition, hits give high values
How it was run: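 Values express reduction in yeast growth under compound treatment, referenced to vehicle-treated cells.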

[13] = NCI Yeast Anticancer Drug Screen. Data for the mlh1 strain (AID 171);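 note: 0% = growth of vehicle-treated control cultures of the same strain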; conditions: S. cerevisiae mlh1 strain growth inhibition, hits give high values
How it was run: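 Steps: expose the defined-mutant yeast strain to compound; expose a parallel culture to vehicle; measure growth; express compound effect as inhibition relative to the vehicle culture.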

[14] = NCI Yeast Anticancer Drug Screen. Data for the sgs1 strain (AID 173);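 note: 0% = growth of vehicle-only control cultures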; conditions: S. cerevisiae sgs1 mutant, hits give high values
How it was run: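 Treat defined-mutant yeast with compound; measure growth; calculate inhibition relative to vehicle-treated cells.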

[15] = NCI Yeast Anticancer Drug Screen. Data for the mlh1 rad18 strain (AID 175); conditions: S. cerevisiae mlh1 rad18 strain growth inhibition, hits give high values
How it was run: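 Test agents were incubated with a yeast strain of defined genotype (DNA damage repair defect). Inhibition of growth was derived by comparison with vehicle-exposed cultures.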

[16] = NCI Yeast Anticancer Drug Screen. Data for the rad18 strain (AID 177); conditions: S. cerevisiae rad18 mutant growth inhibition, hits give high values
How it was run: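 A genetically defined yeast mutant impaired in DNA damage repair was treated with test compounds, then its growth was measured against cultures receiving vehicle alone.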

[17] = at 5.0 µM (retest, dose inferred, filed as 0.5)
[18] = at 50.0 µM (retest, dose inferred, filed as 5.0)

Measured: growth inhibition

CC1SC2(C(=O)Nc3ccc(Cl)cc32)N(c2ccc(Cl)cc2)C1=O (stereo unspecified)
inactive: [1]; at 1.2 µM -2% | [1]; at 3.7 µM 0% | [1]; at 11.0 µM 17% | [2]; at 1.2 µM -3% | [2]; at 3.7 µM -4% | [2]; at 11.0 µM -3% | [2]; at 33.0 µM 68% | [2]; at 100.0 µM 61% | [3]; at 1.2 µM -2% | [3]; at 3.7 µM -3% | [3]; at 11.0 µM -1% | [3]; at 33.0 µM -2% | [3]; at 100.0 µM 1% | [4]; at 1.2 µM -5% | [4]; at 3.7 µM -4% | [4]; at 11.0 µM 3% | [5]; at 1.2 µM -14% | [5]; at 3.7 µM 0% | [5]; [17] 20% | [5]; at 11.0 µM 10% | [5]; [18] -1% | [6]; at 1.2 µM -3% | [6]; at 3.7 µM 3% | [6]; [17] 11% | [6]; at 11.0 µM 18% | [6]; [18] 5% | [7]; at 1.2 µM -3% | [7]; at 3.7 µM -2% | [7]; at 11.0 µM 10% | [8]; [17] 15% | [8]; [18] 4% | [9]; at 1.2 µM -7% | [9]; at 3.7 µM -7% | [9]; at 11.0 µM 12% | [10]; [17] -1% | [10]; [18] -11% | [11]; at 1.2 µM 3% | [11]; at 3.7 µM 12% | [11]; [17] 28% | [11]; at 11.0 µM 31% | [11]; [18] 9% | [12]; at 1.2 µM -4% | [12]; at 3.7 µM -5% | [12]; at 11.0 µM -3% | [13]; at 1.2 µM -1% | [13]; at 3.7 µM -1% | [13]; at 11.0 µM 12% | [14]; at 1.2 µM -2% | [14]; at 3.7 µM 0% | [14]; at 11.0 µM 12% | [15]; [17] 8% | [15]; [18] -4% | [16]; at 1.2 µM -41% | [16]; at 3.7 µM 11% | [16]; at 11.0 µM 35%
active: [1]; at 33.0 µM 98% | [1]; at 100.0 µM 89% | [4]; at 33.0 µM 98% | [4]; at 100.0 µM 95% | [5]; at 33.0 µM 96% | [5]; at 50.0 µM 99.6% | [5]; at 100.0 µM 96% | [6]; at 33.0 µM 99% | [6]; at 50.0 µM 99.8% | [6]; at 100.0 µM 98% | [7]; at 33.0 µM 99% | [7]; at 100.0 µM 99% | [8]; at 50.0 µM 99.8% | [9]; at 33.0 µM 99% | [9]; at 100.0 µM 81% | [10]; at 50.0 µM 99.5% | [11]; at 33.0 µM 95% | [11]; at 50.0 µM 99.5% | [11]; at 100.0 µM 97% | [12]; at 33.0 µM 98% | [12]; at 100.0 µM 98% | [13]; at 33.0 µM 97% | [13]; at 100.0 µM 93% | [14]; at 33.0 µM 98% | [14]; at 100.0 µM 94% | [15]; at 50.0 µM 99.5% | [16]; at 33.0 µM 97% | [16]; at 100.0 µM 81%

O=C1NC(SSC2=NNC3(C(=O)N2)c2ccccc2-c2ccccc23)=NNC12c1ccccc1-c1ccccc12
active: [5]; at 50.0 µM 96.2% | [6]; at 50.0 µM 80% | [8]; at 50.0 µM 80.5% | [11]; at 50.0 µM 86.5% | [15]; at 50.0 µM 96.2%
inactive: [1]; at 1.2 µM 2% | [1]; at 3.7 µM -1% | [1]; at 11.0 µM 1% | [1]; at 33.0 µM 8% | [1]; at 100.0 µM 33% | [2]; at 1.2 µM 0% | [2]; at 3.7 µM 0% | [2]; at 11.0 µM 0% | [2]; at 33.0 µM 1% | [2]; at 100.0 µM 5% | [3]; at 1.2 µM 8% | [3]; at 3.7 µM 9% | [3]; at 11.0 µM 20% | [3]; at 33.0 µM 43% | [3]; at 100.0 µM 63% | [4]; at 1.2 µM 1% | [4]; at 3.7 µM 0% | [4]; at 11.0 µM 0% | [4]; at 33.0 µM -10% | [4]; at 100.0 µM 7% | [5]; at 1.2 µM -1% | [5]; at 3.7 µM 7% | [5]; [17] -4% | [5]; at 11.0 µM -13% | [5]; at 33.0 µM 18% | [5]; [18] 53% | [5]; at 100.0 µM 37% | [6]; at 1.2 µM 1% | [6]; at 3.7 µM 2% | [6]; [17] -11% | [6]; at 11.0 µM 3% | [6]; at 33.0 µM 7% | [6]; [18] 10% | [6]; at 100.0 µM 13% | [7]; at 1.2 µM -1% | [7]; at 3.7 µM -4% | [7]; at 11.0 µM -1% | [7]; at 33.0 µM 2% | [7]; at 100.0 µM 8% | [8]; [17] -7% | [8]; [18] -23% | [9]; at 1.2 µM 4% | [9]; at 3.7 µM 1% | [9]; at 11.0 µM 1% | [9]; at 33.0 µM 5% | [9]; at 100.0 µM 2% | [10]; [17] 0% | [10]; [18] -14% | [10]; at 50.0 µM 51.8% | [11]; at 1.2 µM 4% | [11]; at 3.7 µM 6% | [11]; [17] 10% | [11]; at 11.0 µM 7% | [11]; at 33.0 µM 12% | [11]; [18] 25% | [11]; at 100.0 µM 12% | [12]; at 1.2 µM -1% | [12]; at 3.7 µM -3% | [12]; at 11.0 µM -3% | [12]; at 33.0 µM 0% | [12]; at 100.0 µM 5% | [13]; at 1.2 µM 3% | [13]; at 3.7 µM 1% | [13]; at 11.0 µM 2% | [13]; at 33.0 µM 8% | [13]; at 100.0 µM 17% | [14]; at 1.2 µM -4% | [14]; at 3.7 µM -1% | [14]; at 11.0 µM -6% | [14]; at 33.0 µM 1% | [14]; at 100.0 µM 11% | [15]; [17] -11% | [15]; [18] -7% | [16]; at 1.2 µM 0% | [16]; at 3.7 µM 3% | [16]; at 11.0 µM 5% | [16]; at 33.0 µM 5% | [16]; at 100.0 µM 9%
